Source: PubChem BioAssay
The source made the active and inactive calls. Unless noted, no rule for the calls is given here.

Key:
[1] = system: XIP peptide (Xip251-270) binding; experiment: XIP fragment 251-270 binding compounds – biochemical, small-molecule microarray, fluorescence 635/667 nm, 0.1 µg/mL protein, primary screen (AID 1182); conditions: fluorescent protein binding, 635 nm, higher = more signal, called active from +8 up or from −8 down
[2] = system: XIP peptide (Xip251-270); experiment: compounds binding XIP fragment 251-270 – biochemical, small-molecule microarray, fluorescence 635/667 nm, 0.5 µg/mL protein, primary screen (AID 1183); conditions: fluorescence 635 nm, higher = more signal
[3] = blood-stage malaria parasite viability loss – strain 3D7, DAPI fluorescence, 100 nL, primary screen (AID 1184);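 also: parasites grown inside human red blood cells in medium with human serum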; conditions: P. falciparum 3D7 growth, 3 d, higher = more signal
[4] = biological target: Homeobox protein Hox-A13 (Mus musculus) (UniProt Q62424); experiment: disruptors of Hoxa13 oligonucleotide interaction – biochemical, fluorescence polarization, labeled oligonucleotide, primary screen (AID 1185); conditions: Hoxa13:DNA binding, 15 min, higher = more signal, called active from +8 up or from −8 down
Chain of Homeobox protein Hox-A13 (Mus musculus) (Q62424 whole entry, looked up): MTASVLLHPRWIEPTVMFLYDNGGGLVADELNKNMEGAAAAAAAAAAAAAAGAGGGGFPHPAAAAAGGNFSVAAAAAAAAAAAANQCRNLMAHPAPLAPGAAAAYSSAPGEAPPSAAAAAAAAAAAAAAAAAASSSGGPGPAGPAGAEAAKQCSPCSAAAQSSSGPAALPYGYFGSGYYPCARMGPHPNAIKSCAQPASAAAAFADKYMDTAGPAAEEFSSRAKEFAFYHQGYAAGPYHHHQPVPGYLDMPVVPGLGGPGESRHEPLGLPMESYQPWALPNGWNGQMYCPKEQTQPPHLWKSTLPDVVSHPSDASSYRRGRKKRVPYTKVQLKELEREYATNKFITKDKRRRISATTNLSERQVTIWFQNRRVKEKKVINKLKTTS

[5] = blockers of DNA damage checkpoint Chk1 activation – imaging, HeLa, hydroxyurea, phospho-Chk1 antibody, percent positive cells, primary screen (AID 1186); conditions: hydroxyurea-induced phospho-Chk1 immunofluorescence imaging, higher = more signal
[6] = blockers of DNA damage checkpoint Chk1 activation – imaging, HeLa, hydroxyurea, phospho-Chk1 nuclear intensity, primary screen (AID 1187); conditions: hydroxyurea-induced phospho-Chk1 immunofluorescence imaging, higher = more signal

Structure (SMILES) | composite z-score [1] | composite z-score [2] | z-score [3] | z-score [4] | z-score [5] | z-score [6]
NC(=O)NCC#Cc1ccc2c(c1)[C@]1(C(=O)N2)[C@H](C(=O)Nc2nc3ccccc3s2)[C@H]2C(=O)O[C@H](c3ccccc3)[C@H](c3ccccc3)N2[C@@H]1c1ccccc1OCCO | 0.478 (inactive) | 0.606 | -1.74 | 2.54 (inactive) | 0.302 (inactive) | 0.603 (inactive)
[N-]=[N+]=NCc1ccccc1C[C@]1(C(=O)N2CCCCC2)N=C(c2ccc(OCCCO)cc2)O[C@H]1c1ccccc1N=[N+]=[N-] | 0.113 (inactive) | 0.694 | -1.95 | 0.766 (inactive) | -0.273 (inactive) | -0.448 (inactive)
CO[C@H]1O[C@H](CO)[C@@H](OC(=O)Nc2ccc(Oc3ccccc3)cc2)[C@H](OC(=O)Nc2ccc3c(c2)OCO3)[C@H]1OC(=O)Nc1ccc2c(c1)OCO2 | 0.69 (inactive) | 0.891 | -2.33 | -5.25 (inactive) | -0.334 (inactive) | -0.152 (inactive)
COC(=O)[C@@]1(Cc2ccccc2)N=C(c2ccc(OCCCO)cc2)O[C@H]1c1ccccc1 | 1.16 (inactive) | 0.743 | -1.92 | -4.38 (inactive) | -0.343 (inactive) | -0.094 (inactive)
O=C(NCCN1CCOCC1)C1N=C(c2ccc(OCCCO)cc2)N(c2ccccc2)O1 (configuration not stated) | 2.46 (inactive) | 0.738 | -0.122 | -1.6 (inactive) | -0.227 (inactive) | -0.0873 (inactive)
COc1ccc(C#Cc2ccc3c(c2)[C@]2(C(=O)N3)[C@H](c3ccccc3OCCO)N3[C@H](c4ccccc4)[C@H](c4ccccc4)OC(=O)[C@H]3[C@@H]2C(=O)Nc2nc3ccccc3s2)cc1 | 0.881 (inactive) | 0.68 | -1.9 | 2.72 (inactive) | 0.165 (inactive) | 0.265 (inactive)
COCCOC(=O)N1C(=O)[C@@]2(c3cc(C#CCC(C(=O)OC)C(=O)OC)ccc31)[C@H](C(=O)Nc1nc3ccccc3s1)[C@H]1C(=O)O[C@H](c3ccccc3)[C@H](c3ccccc3)N1[C@@H]2c1ccccc1OCCO | 1.95 (inactive) | 0.813 | -1.8 | 3.19 (inactive) | 0.0747 (inactive) | 0.233 (inactive)
CC(=O)NCCCC[C@@H]1NC(=O)[C@@H]2C[C@H](C(=O)NCCCCCNC(=O)CS)[C@H](c3cccc(OCCO)c3)N2C1=O | 1.84 (inactive) | 0.471 | 0.246 | -3.21 (inactive) | -0.224 (inactive) | -0.27 (inactive)
CCOC(=O)C[C@H]1[C@H](OC(=O)c2ccc(C(=O)c3ccccc3)cc2)[C@@H](NC(=O)c2ccccc2)c2cc(OCCCO)ccc2N1C(=O)Cc1ccc(OC)cc1 | -0.0614 (inactive) | 0.511 | 0.4 | -1.99 (inactive) | 0.119 (inactive) | 0.134 (inactive)
COc1cc2c(cc1OC)CN(C(=O)[C@H]1[C@@H]3C(=O)O[C@@H](c4ccccc4)[C@@H](c4ccccc4)N3[C@@H](c3ccc(O)cc3)[C@]13C(=O)Nc1ccc(C#CCCO)cc13)CC2 | 0.22 (inactive) | 0.798 | -1.56 | -3.49 (inactive) | 0.113 (inactive) | 0.393 (inactive)
C=CCC(OC(C)=O)[C@@H]1[C@@H](N(Cc2cccc3ccccc23)C(=O)c2ccc(-c3ccccc3)cc2)c2cc(OCCCO)ccc2N1C(=O)c1ccc2ccccc2c1 (some centres not stated) | -0.176 (inactive) | 0.0439 | -1.55 | -1.35 (inactive) | 0.145 (inactive) | -0.0284 (inactive)
O=C1C[C@@](C(=O)NCC(F)(F)F)(c2ccc([N+](=O)[O-])cc2)[C@@H](c2ccc(CO)cc2I)N1C1CCCCC1 | 0.469 (inactive) | 0.778 | -1.26 | -4.99 (inactive) | -0.171 (inactive) | 0.187 (inactive)
O=C1[C@@]23C=C(Br)[C@H](C[C@@H]2CCOC3)[C@@]12CO2 | 0.792 (inactive) | -0.377 | 1.37 | 0.0303 (inactive) | -0.259 (inactive) | -0.561 (inactive)
COC(=O)c1c(CC[C@@H](CO)NC(=O)NCCn2cc(C3(O)CCCC3)nn2)oc(C(C)=O)c1C(=O)OC | 0.333 (inactive) | -0.0213 | -0.72 | -1.9 (inactive) | 0.0528 (inactive) | -0.0849 (inactive)
CCOC(=O)[C@H]1C/C=C/C[C@H](C(=O)OCC)C(=O)O[C@H]2[C@@H](OC)O[C@H](CO)[C@@H](OC(=O)c3c(OC)cccc3OC)[C@@H]2OC1=O | 0.676 (inactive) | 0.709 | 0.754 | -3 (inactive) | -0.0052 (inactive) | -0.142 (inactive)
CC1(C)[C@@H]2CC(C(O)C3C=CC4C(=O)N(c5ccccc5)C(=O)C4N3Nc3ccc([N+](=O)[O-])cc3)=C[C@H]1C2 (some centres not stated) | 0.19 (inactive) | 0.797 | -0.545 | -2.94 (inactive) | 0.0793 (inactive) | -0.261 (inactive)
C=C(C)[C@@H]1CC=C(C(O)C2C=CC3C(=O)N(c4ccccc4)C(=O)C3N2Nc2ccccc2)CC1 (some centres not stated) | 0.0668 (inactive) | 0.717 | 0.759 | -2.62 (inactive) | -0.437 (inactive) | -0.626 (inactive)
